Results from PubChem BioAssay (EPA / NIEHS).
Inconclusive results are not listed. Some compounds were tested as several samples or in several runs, with calls that do not always agree. The source made the active and inactive calls. How the source made its calls, unless noted: active means hit-call score of the fitted dose curve at least 0.9, where 1 is the maximum; inconclusive means response in the unintended direction; inactive means score below 0.9.

Columns and labels:
[1] = target: Estrogen receptor (Homo sapiens) (UniProt P03372); experiment: OT_ERa_GFPERaERE_0480: Odyssey Thera (OT) 8-hour HeLa Transcription Induction Assay for Estrogen Receptor (AID 2283381; active means hit-call score of the fitted dose curve at least 0.9, where 1 is the maximum; inactive means score below 0.9)
Estrogen receptor (Homo sapiens), sequence (P03372 whole entry, looked up): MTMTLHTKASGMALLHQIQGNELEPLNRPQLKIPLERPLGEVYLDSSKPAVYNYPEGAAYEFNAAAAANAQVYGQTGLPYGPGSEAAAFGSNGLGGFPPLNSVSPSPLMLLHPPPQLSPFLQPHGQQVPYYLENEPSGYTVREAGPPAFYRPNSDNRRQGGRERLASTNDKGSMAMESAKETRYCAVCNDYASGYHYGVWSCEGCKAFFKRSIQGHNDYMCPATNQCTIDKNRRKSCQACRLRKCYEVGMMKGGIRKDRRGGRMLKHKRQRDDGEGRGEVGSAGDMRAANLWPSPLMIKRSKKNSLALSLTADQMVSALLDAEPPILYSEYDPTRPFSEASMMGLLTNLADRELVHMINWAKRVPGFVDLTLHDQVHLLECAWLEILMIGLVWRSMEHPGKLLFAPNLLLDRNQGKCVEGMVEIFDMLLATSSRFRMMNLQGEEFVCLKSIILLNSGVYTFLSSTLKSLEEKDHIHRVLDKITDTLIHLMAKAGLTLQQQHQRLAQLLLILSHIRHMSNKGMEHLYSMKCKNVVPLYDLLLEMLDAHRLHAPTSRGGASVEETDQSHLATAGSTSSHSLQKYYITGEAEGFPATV
Summary of the method: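 Fluorescent reporter signal, imaged by microscopy and scored with image-analysis algorithms, was taken 8 h after chemical dosing of HeLa cells; activity was fitted upward relative to DMSO.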

[2] = target: Estrogen receptor (Homo sapiens) (UniProt P03372); experiment: OT_ERa_GFPERaERE_0120: Odyssey Thera (OT) 2-hour HeLa Transcription Induction Assay for Estrogen Receptor (AID 2283382)
Summary of the method: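 HeLa, 384-well, 2 h chemical exposure; GFP reporter induction (ERE), fluorescence microscopy; high content image analysis; positive fitting direction vs DMSO.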

[3] = target: Retinoic acid receptor RXR-alpha (Homo sapiens) (UniProt P19793); experiment: OT_NURR1_NURR1RXRa_0480: Odyssey Thera (OT) 8-hour HEK293T Protein Complementation Assay for Nurr1/retinoid X receptor (RXR) (AID 2283385)
Retinoic acid receptor RXR-alpha (Homo sapiens), sequence (P19793 whole entry, looked up, the tested form may be a part): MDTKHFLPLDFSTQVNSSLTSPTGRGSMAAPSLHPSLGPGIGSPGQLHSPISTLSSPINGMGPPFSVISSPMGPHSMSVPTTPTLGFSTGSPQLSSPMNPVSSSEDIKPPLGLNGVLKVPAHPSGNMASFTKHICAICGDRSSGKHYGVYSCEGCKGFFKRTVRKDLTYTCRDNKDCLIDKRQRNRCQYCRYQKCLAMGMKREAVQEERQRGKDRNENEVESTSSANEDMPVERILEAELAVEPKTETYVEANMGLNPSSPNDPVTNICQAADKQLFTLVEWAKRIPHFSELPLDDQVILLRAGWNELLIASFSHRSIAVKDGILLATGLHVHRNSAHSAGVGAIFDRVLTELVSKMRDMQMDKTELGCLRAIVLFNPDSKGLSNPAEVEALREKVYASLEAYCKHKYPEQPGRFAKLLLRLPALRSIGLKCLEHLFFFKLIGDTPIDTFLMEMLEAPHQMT
Summary of the method: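 8 h compound exposure, HEK293T; Nurr1/RXRα fragment complementation; fluorescence intensity; positive fitting direction vs DMSO baseline.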

[4] = target: Retinoic acid receptor RXR-alpha (Homo sapiens) (UniProt P19793); experiment: OT_NURR1_NURR1RXRa_1440: Odyssey Thera (OT) 24-hour HEK293T Protein Complementation Assay for Nurr1/retinoid X receptor (RXR) (AID 2283386)
Summary of the method: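 Interaction of Nurr1 with RXRα brings fused reporter fragments together in human HEK293T cells, restoring a functional reporter. Fluorescence intensity is measured 24 h after chemical treatment, and values are analysed in the positive direction against DMSO.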

[5] = target: Peroxisome proliferator-activated receptor gamma (Homo sapiens) (UniProt P37231); experiment: OT_PPARg_PPARgSRC1_0480: Odyssey Thera (OT) 8-hour Protein-Complementation Assay for Peroxisome Proliferator-activated Receptor Gamma / SRC-1 Co-activator (AID 2283387);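 further: nuclear to cytoplasmic split Venus YFP fluorescence ratio reporting PPARg SRC-1 interaction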
Peroxisome proliferator-activated receptor gamma (Homo sapiens), sequence (P37231 whole entry, looked up, the tested form may be a part): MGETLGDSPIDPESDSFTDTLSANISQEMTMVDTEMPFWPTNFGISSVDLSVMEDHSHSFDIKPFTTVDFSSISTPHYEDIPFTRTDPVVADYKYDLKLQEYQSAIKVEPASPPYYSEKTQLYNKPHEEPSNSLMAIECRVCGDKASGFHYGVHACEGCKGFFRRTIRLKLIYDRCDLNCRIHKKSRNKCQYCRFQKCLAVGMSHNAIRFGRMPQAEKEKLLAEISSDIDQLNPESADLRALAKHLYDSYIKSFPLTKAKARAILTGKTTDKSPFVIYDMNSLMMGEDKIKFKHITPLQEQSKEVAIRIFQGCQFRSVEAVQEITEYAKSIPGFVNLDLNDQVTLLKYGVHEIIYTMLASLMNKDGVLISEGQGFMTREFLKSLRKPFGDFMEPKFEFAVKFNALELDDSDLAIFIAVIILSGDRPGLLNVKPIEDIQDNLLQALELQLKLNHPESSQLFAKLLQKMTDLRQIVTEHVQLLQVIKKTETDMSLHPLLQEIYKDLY
Summary of the method: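 Protein-fragment complementation in HEK293T: Venus YFP halves (residues 1-158, 159-239, mutated to IFP1/IFP2) fused to PPARg/SRC-1. 8 h exposure; N/C ratio at 488 nm; DMSO negative control.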

[6] = target: Peroxisome proliferator-activated receptor gamma (Homo sapiens) (UniProt P37231); experiment: OT_PPARg_PPARgSRC1_1440: Odyssey Thera (OT) 24-hour Protein-Complementation Assay for Peroxisome Proliferator-activated Receptor Gamma/ SRC-1 Co-activator (AID 2283388);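 further: nuclear to cytoplasmic ratio of reconstituted Venus YFP fluorescence in fixed imaged cells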
Summary of the method: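 Protein-fragment complementation between PPARg and coactivator SRC-1 was measured by fluorescence imaging in transiently transfected HEK293T cells after 24 h treatment. Signal was quantified as N/C ratio in the 488 nm channel, with DMSO as negative control.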

[7] = CEETOX_H295R_11DCORT: CeeTox H295R High-throughput Steroidogenesis Assay for 11-Deoxycortisol (11DCORT) (AID 2283432; active means hit-call score of the fitted dose curve at least 0.9, where 1 is the maximum; inactive means score below 0.9;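 on AC50: 11-deoxycortisol secreted into the medium measured by LC-MS/MS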); details: actives raise or lower the signal
Summary of the method: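 Adrenal carcinoma line H295R, run per OECD 456 with minor changes, was forskolin-stimulated (10 uM, 48 h) before a 48 h chemical exposure at 0.1% DMSO. Secreted 11-deoxycortisol was quantified by HPLC-MS/MS.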

[8] = CEETOX_H295R_OHPREG: CeeTox H295R High-throughput Steroidogenesis Assay for OH-Pregnenolone (OHPREG) (AID 2283434; active means hit-call score of the fitted dose curve at least 0.9, where 1 is the maximum; inactive means score below 0.9); details: actives raise or lower the signal
Summary of the method: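 Human adrenal H295R cells were prestimulated 48 h with 10 uM forskolin, then exposed 48 h to chemical in 0.1% DMSO. Medium 17alpha-hydroxypregnenolone was quantified by HPLC-MS/MS after MTBE extraction; bidirectional fitting versus DMSO baseline.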

[9] = CEETOX_H295R_ANDR: CeeTox H295R High-throughput Steroidogenesis Assay for Androstenedione (ANDR) (AID 2283436; active means hit-call score of the fitted dose curve at least 0.9, where 1 is the maximum; inactive means score below 0.9); details: actives raise or lower the signal
Summary of the method: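 H295R human adrenal cells (passages ≤10) were exposed to test chemicals for 48 h; androstenedione in medium was MTBE-extracted and quantified by HPLC-MS/MS against a 7-point standard curve. Bidirectional fitting used DMSO as baseline.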

[10] = CEETOX_H295R_CORTIC: CeeTox H295R High-throughput Steroidogenesis Assay for Corticosterone (CORTIC) (AID 2283437; active means hit-call score of the fitted dose curve at least 0.9, where 1 is the maximum; inactive means score below 0.9;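 further: corticosterone secreted into medium quantified by mass spectrometry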); details: actives raise or lower the signal
Summary of the method: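 H295R cells were prestimulated 48 h with 10 uM forskolin, then exposed 48 h to test chemical in 0.1% DMSO. Medium corticosterone was MTBE-extracted and quantified by HPLC-MS/MS; bidirectional fit versus DMSO baseline.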

[11] = CEETOX_H295R_CORTISOL: CeeTox H295R High-throughput Steroidogenesis Assay for Cortisol (AID 2283438; active means hit-call score of the fitted dose curve at least 0.9, where 1 is the maximum; inactive means score below 0.9;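 further: cortisol secreted into medium quantified by LC-MS/MS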); details: actives raise or lower the signal
Summary of the method: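 Forskolin 10 uM 48 h prestim → test cmpd in DMSO (0.1% final) 48 h → medium MTBE-extracted → LC-MS/MS cortisol vs 7-pt std curve. Gain/loss of signal fitted vs DMSO. MTT viability in same wells.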

[12] = CEETOX_H295R_DOC: CeeTox H295R High-throughput Steroidogenesis Assay for DOC (AID 2283439; active means hit-call score of the fitted dose curve at least 0.9, where 1 is the maximum; inactive means score below 0.9); details: actives raise or lower the signal
Summary of the method: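 Readout: 11-deoxycorticosterone in culture medium by reverse-phase C18 HPLC with ESI+ tandem MS after MTBE extraction. Cells: H295R, forskolin-primed (10 uM, 48 h), chemical-treated 48 h; DMSO 0.1% final. Activity fitted bidirectionally versus DMSO.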

[13] = CEETOX_H295R_ESTRONE: CeeTox H295R High-throughput Steroidogenesis Assay for Estrone (AID 2283441; active means hit-call score of the fitted dose curve at least 0.9, where 1 is the maximum; inactive means score below 0.9;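 further: estrone secreted into medium measured by LC-MS/MS after dansyl derivatization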); details: actives raise or lower the signal
Summary of the method: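 H295R cells prestimulated 48 h with 10 uM forskolin, then exposed 48 h to chemicals in 0.1% DMSO final; estrone in medium extracted with MTBE, dansyl-derivatized, quantified by HPLC-MS/MS; bidirectional fitting versus DMSO, viability by MTT.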

[14] = CEETOX_H295R_PROG: CeeTox H295R High-throughput Steroidogenesis Assay for Progesterone (PROG) (AID 2283442; active means hit-call score of the fitted dose curve at least 0.9, where 1 is the maximum; inactive means score below 0.9;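 on AC50: human H295R adrenal cells primed with 10 µM forskolin before dosing; progesterone secreted into medium by H295R cells measured by HPLC-MS/MS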); details: actives raise or lower the signal
Summary of the method: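 Steps: seed H295R cells and let them adhere overnight; prime 48 h with 10 uM forskolin; dose with compound in DMSO at 0.1% final for 48 h; extract medium steroids with MTBE; measure progesterone by LC-MS/MS. MTT viability was run in the same wells.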

[15] = read-out: Tumor necrosis factor receptor superfamily member 6 (Homo sapiens) (UniProt P25445); experiment: LTEA_HepaRG_FAS: Life Technologies and Expression Analysis (LTEA) Assay for Fas cell surface death receptor (FAS) using HepaRG (AID 2283447; active means hit-call score of the fitted dose curve at least 0.9, where 1 is the maximum; inactive means score below 0.9); details: mRNA level, 48 h; actives raise or lower the signal
Summary of the method: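 Differentiated human HepaRG cells, pre-cultured 48 h, were exposed in duplicate for 48 h to 8-point half-log concentrations (top 100 uM, 0.5% DMSO) in serum-free induction medium; FAS mRNA measured by qRT-PCR, normalized to ACTB/GAPDH/POLR2A, bidirectional fit versus DMSO.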

[16] = read-out: Fatty acid synthase (Homo sapiens) (UniProt P49327); experiment: LTEA_HepaRG_FASN: Life Technologies and Expression Analysis (LTEA) Assay for Fatty Acid Synthase (FASN) using HepaRG (AID 2283448; active means hit-call score of the fitted dose curve at least 0.9, where 1 is the maximum; inactive means score below 0.9); details: mRNA level, 48 h; actives raise or lower the signal
Summary of the method: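 FASN expression changes, up or down relative to 0.5% DMSO, were measured by qRT-PCR in human HepaRG cells after 48 h treatment with chemicals at eight concentrations (half-log steps from 100 uM).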

[17] = target: Estrogen receptor beta (Homo sapiens) (UniProt Q92731); experiment: OT_ER_ERbERb_1440: Odyssey Thera (OT) 24-hour HEK293T Protein-Complementation Assay for Estrogen Receptor-beta/-beta Homodimer (AID 2283380);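 further: fluorescence gain from ER beta LBD homodimer complementation read by laser scanning cytometry; scored as signal increase over DMSO baseline for both agonists and antagonists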
Estrogen receptor beta (Homo sapiens), sequence (Q92731 whole entry, looked up, the tested form may be a part): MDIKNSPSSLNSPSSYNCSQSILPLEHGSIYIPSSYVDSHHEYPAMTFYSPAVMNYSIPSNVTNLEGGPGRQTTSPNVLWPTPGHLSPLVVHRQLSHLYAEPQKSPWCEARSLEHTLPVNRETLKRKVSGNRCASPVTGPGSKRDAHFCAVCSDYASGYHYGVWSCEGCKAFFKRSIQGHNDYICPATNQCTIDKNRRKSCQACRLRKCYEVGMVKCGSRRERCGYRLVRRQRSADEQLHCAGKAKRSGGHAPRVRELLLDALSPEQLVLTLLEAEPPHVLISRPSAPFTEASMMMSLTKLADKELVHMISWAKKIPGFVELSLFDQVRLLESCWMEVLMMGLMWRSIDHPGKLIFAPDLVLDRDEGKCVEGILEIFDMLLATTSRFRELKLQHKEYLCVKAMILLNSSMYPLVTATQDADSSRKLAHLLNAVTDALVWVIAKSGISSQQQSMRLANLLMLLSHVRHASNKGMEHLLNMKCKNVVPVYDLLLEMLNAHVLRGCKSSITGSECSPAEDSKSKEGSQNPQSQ
Summary of the method: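 HEK293T cells stably expressing human ER-beta LBD (aa 310-547) PCA homodimer pair, dosed 24 h; formaldehyde-fixed, Draq5-stained. Readout: increase in nuclear (agonist) or nuclear plus cytoplasmic (antagonist) fluorescence intensity versus DMSO, gain-of-signal fitting.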

Measured: AC50

Fatty acid synthase (Homo sapiens), sequence (P49327 whole entry, looked up): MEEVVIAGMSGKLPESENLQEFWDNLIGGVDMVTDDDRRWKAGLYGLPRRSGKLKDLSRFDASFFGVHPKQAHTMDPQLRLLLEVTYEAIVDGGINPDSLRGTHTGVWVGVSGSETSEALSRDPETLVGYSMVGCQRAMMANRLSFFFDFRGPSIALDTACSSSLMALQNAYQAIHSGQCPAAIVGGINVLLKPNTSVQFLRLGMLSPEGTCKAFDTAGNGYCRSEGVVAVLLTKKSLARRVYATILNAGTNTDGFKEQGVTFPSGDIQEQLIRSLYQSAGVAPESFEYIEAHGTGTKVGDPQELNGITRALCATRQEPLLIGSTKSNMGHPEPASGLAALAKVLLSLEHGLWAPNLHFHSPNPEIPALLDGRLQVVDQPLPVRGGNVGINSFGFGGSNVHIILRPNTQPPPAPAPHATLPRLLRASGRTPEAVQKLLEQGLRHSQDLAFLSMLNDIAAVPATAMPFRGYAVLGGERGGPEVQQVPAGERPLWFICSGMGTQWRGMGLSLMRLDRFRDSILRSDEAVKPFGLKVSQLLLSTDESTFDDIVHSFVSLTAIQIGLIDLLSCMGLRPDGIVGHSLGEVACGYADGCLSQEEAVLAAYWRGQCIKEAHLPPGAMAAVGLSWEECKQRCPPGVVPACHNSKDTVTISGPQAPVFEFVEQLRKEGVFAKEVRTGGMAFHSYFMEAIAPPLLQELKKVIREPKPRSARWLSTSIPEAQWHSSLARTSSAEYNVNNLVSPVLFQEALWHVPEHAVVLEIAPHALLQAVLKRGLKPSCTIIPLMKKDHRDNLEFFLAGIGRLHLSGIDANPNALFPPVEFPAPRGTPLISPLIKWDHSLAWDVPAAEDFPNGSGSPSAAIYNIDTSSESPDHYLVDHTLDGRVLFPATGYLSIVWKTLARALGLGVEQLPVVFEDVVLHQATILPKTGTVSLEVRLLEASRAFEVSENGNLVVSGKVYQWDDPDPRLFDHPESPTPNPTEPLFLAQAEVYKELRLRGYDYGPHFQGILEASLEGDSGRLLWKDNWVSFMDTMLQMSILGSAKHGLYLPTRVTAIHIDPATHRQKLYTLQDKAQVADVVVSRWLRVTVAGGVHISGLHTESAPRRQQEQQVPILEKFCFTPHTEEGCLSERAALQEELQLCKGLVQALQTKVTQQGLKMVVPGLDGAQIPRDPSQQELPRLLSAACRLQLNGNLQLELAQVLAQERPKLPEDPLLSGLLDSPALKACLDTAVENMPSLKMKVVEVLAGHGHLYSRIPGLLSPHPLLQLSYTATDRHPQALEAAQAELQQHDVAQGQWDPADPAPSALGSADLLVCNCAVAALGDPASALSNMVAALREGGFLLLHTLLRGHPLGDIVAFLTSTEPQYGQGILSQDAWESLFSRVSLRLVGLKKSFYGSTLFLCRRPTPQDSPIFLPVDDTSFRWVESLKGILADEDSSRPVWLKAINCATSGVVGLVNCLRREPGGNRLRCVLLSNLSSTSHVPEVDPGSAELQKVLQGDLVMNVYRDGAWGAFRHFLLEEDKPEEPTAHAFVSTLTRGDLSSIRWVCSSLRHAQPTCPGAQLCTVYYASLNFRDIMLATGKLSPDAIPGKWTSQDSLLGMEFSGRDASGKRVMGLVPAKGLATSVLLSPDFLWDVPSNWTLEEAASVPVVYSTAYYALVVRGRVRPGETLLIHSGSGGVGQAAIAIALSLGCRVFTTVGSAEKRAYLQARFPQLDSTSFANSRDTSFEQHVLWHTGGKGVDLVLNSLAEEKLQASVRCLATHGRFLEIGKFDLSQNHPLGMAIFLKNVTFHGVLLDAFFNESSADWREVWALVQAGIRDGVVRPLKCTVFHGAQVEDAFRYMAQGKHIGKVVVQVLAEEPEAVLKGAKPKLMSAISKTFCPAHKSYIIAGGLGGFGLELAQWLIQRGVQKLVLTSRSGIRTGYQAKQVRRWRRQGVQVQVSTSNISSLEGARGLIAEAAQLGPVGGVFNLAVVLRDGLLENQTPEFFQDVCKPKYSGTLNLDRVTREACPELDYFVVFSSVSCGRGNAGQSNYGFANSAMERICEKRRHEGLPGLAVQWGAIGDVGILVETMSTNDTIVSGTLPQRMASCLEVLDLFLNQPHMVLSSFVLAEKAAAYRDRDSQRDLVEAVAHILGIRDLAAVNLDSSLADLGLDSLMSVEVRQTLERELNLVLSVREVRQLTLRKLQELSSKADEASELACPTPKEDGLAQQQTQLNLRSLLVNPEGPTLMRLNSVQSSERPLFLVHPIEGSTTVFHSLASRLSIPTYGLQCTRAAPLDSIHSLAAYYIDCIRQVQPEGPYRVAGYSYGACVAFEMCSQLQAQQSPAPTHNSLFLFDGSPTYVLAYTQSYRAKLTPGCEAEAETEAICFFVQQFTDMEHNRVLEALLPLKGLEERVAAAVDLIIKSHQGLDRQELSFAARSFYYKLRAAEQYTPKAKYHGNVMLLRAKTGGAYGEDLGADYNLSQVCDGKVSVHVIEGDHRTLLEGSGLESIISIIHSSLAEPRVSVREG

NC(N)=S
inactive: [1] | [2] | [3] | [4] | [5] | [6]

OCCCO
inactive: [7] | [8] | [9] | [10] | [11] | [12] | [13] | [14]

CC(=O)Oc1c(C)c(C)c2c(c1C)CC[C@@](C)(CCC[C@H](C)CCC[C@H](C)CCCC(C)C)O2
inactive: [1] | [2] | [5] | [6]

C=C(C)C(N)=O
inactive: [1] | [2] | [3] | [4] | [5] | [6] | [15] | [16]

COc1ccc(OC)cc1
inactive: [1] | [2] | [3] | [4] | [5] | [6]

C[C@]12CC[C@@H]3c4ccc(O)cc4CC[C@H]3[C@@H]1CC[C@@H]2O
active: [7] 4.37 µM | [8] 1.57 µM | [10] 479 nM | [11] 2.63 µM | [12] 3.8 µM | [14] 5 µM
inactive: [3] | [5] | [6] | [15] | [16]

O=C(O)c1ccccc1O
inactive: [1] | [2] | [3] | [4] | [5] | [6]

C#C[C@]1(O)CC[C@H]2[C@@H]3CCc4cc(O)ccc4[C@H]3CC[C@@]21C
active: [3] 35.3 µM | [7] 0.364 µM | [8] 0.369 µM | [10] 142 nM | [14] 0.372 µM
inactive: [3] | [5] | [6] | [11] | [12] | [15] | [16]

CC(O)CNCC(C)O (stereo unspecified)
inactive: [2] | [5] | [6]

CCCCCCCCOC(C)=O
inactive: [2] | [3] | [5] | [6]

Cc1cccc(C)c1
inactive: [2] | [5] | [6]

CC(C)(C)C1CCC(O)CC1 (stereo unspecified)
inactive: [1] | [2] | [4]

c1coc(CNc2ncnc3nc[nH]c23)c1
inactive: [1] | [2] | [5] | [6] | [7] | [8] | [10] | [12] | [14]

CCCCCC1C(=O)CCC1CC(=O)OC (stereo unspecified)
inactive: [2] | [3] | [5] | [6]

CC1=CCC(C(C)C)=CC1
inactive: [2] | [3]

CCCC[N+](C)(CCCC)CCCC
inactive: [17] | [4] | [5] | [6]

O=c1cc(-c2ccc(O)cc2)oc2cc(O)cc(O)c12
active: [7] 8.73 µM | [12] 7.72 µM
inactive: [5] | [6] | [10] | [11]

OCC=Cc1ccccc1
inactive: [17] | [2] | [5] | [6] | [8] | [13] | [14]
